# Mtb hypoxia inh = reduces hypoxia-regulated biosensor signal in M. tuberculosis; M. tuberculosis hypoxia-regulated fluorescent reporter, fluorescence; 0.1% of 300,000 active; fluorescence inhibition, % (no concentration beside the values); in the data active = fluorescence inhibition mostly above about 23%, no sharp cut-off; inactive = mostly below about 17%
# Sa RN4220 lethal = kills Staphylococcus aureus RN4220; S. aureus RN4220 growth, OD600, 16 h; inhibition, % (test concentration not listed); 0.33% of 330,000 active; in the data active = inhibition above about 85%;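 note: plate controls were untreated cells for no effect and reference antibiotic for full effect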
# Sa ugtP lethal = growth inhibition of S. aureus ugtP deletion strain; S. aureus RN4220 ugtP deletion, OD600 growth, 16 h; growth inhibition, % (no concentration beside the values); 0.54% of 330,000 active; AID 1259309; in the data active = growth inhibition above about 68%;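 note: plate controls were untreated wells for no effect and antibiotic for full effect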
# An asterisk follows results filed as active; . = no result given; + = active, no number. Most compounds without a hit are left out; they make up all but 0.68% or so of the library.
SMILES,Mtb hypoxia inh,Sa RN4220 lethal,Sa ugtP lethal
CCCCCCCCC#Cc1nc(C)ccc1OC,6,6,37
O=C(CCN1C(=O)C2C3C=CC(C4CC34)C2C1=O)Oc1cccc2cccnc12 (stereo not given),-2,100*,98*
Cc1c(Cl)sn(-c2ccc(Cl)cc2)c1=O,.,101*,101*
CCc1ccc(C=C2SC(=S)N(CCC(=O)NC3=NCCS3)C2=O)cc1,-9,11,-6
Nc1cccnc1S(=O)(=O)c1ccccc1,6,-1,12
COc1ccc2c(c1)OCC1C2N2C(=O)CN(CCc3c[nH]c4ccccc34)C(=O)[C@@]2(C)C1c1ccccc1 (stereo not given in full),-1,0,-25
CC(O)C(C(=O)N1CCN(C(=O)OC(C)(C)C)CC1)n1cc(CCCCNC(=O)OC(C)(C)C)nn1 (stereo not given),3,2,0
CCc1ccc(OCC(=O)Nc2cccc3c2CCCC3)cc1,6,25,99*
CCOc1ccc(Cc2c(Cl)nc(SC)nc2OC)cc1,15,-3,83
CC(C)[C@@H]1CC[C@@H](C)C[C@H]1OC(=O)C[n+]1cc(-c2ccc(Cl)cc2)n2c1CCCCC2,.,101*,100*
COc1ccc(/C=C/C(=O)NC(=S)Nc2ccc(S(N)(=O)=O)cc2)cc1,-6,4,16
CCOc1cc(CNCCSc2nnnn2C)cc(Br)c1OCc1ccccc1F,3,3,4
OC(Cn1ccnc1)c1ccc(Cl)cc1Cl (stereo not given),4,11,4
CCN1C(=O)C2C(c3ccc(SC4CCCCC4)cc3)N[C@@](CC(C)C)(C(=O)OC)C2C1=O (stereo not given in full),4,0,3
O=C(Nc1ccccc1)C1=CC(c2ccc(Br)cc2)CC(OCCCCO)O1 (stereo not given),7,4,9
CN(C)S(=O)(=O)c1ccc(C(=O)OCC(=O)Nc2ccc3c(c2)OCO3)cc1,21*,5,5
Cc1cccc(-c2nnc(NC(=O)c3ccc(Cl)cc3)o2)c1,2,99*,95*
O=C(CSc1nnc(-c2ccccc2)o1)N1CCCCC1,.,3,-2
CCCN(CCC)S(=O)(=O)c1ccc(C(=O)Nc2nnc(-c3cccc(OC)c3)o2)cc1,-5,99*,100*
Cc1ccc(-c2nnc(SCC(=O)NN=Cc3ccc(C)s3)n2-c2ccccc2)cc1,4,6,0
Oc1cccc(-c2nc3ccc4ccccc4c3c3c2CCC3)c1,7,61,100*
N#CCCn1cc(C=NO)c(-c2ccc(F)cc2)n1,.,-4,-5
CC(=NNC(=O)C1(C)CC1(Br)Br)c1ccc(C)cc1C (stereo not given),11,2,9
c1ccc(Nc2nc(-c3ccccn3)cs2)cc1,0,7,-8
COC(=O)C1=C(c2ccc(C(C)=O)cc2)CC2CCC1N2C(=O)N1CCC(O)(c2ccc(Cl)cc2)CC1 (stereo not given),2,4,-9
SMILES,Mtb hypoxia inh,Sa RN4220 lethal,Sa ugtP lethal
O=C(Nc1ccc(S(=O)(=O)N2CCOCC2)cc1)c1ccc([N+](=O)[O-])s1,38*,6,-2
Cc1nc(N)nc(NN=Cc2ccccc2)n1,-11,4,3
CC(=O)OC(COc1c2ccoc2cc2oc(=O)ccc12)C(C)(C)O (stereo not given),-14,10,5
CC(NC(=O)c1nc[nH]c1C(=O)N(C)Cc1ccccc1)c1ccccc1 (stereo not given),21,9,7
N#CC(=Cc1ccc(O)c(O)c1)C(=O)N1CCc2ccccc21,9,13,-3
COCOC=C(NC(C)=O)c1ccccc1,3,4,7
CN1CCC/C1=C/C=C1\SC(=S)NC1=O,41*,2,10
Cc1oc(-c2cccs2)nc1CSCC(=O)N1CCC2(CC1)OCCO2,+,4,7
NS(=O)(=O)c1ccc(NC(=O)c2ccc(Cl)c(S(=O)(=O)NCc3ccco3)c2)cc1,22*,-2,3
CC(C)CC(CO)N1CCN(Cc2ccc(O)cc2)CCC1=O (stereo not given),4,3,-1
Cc1cccc([N+](=O)[O-])c1NC(=O)CN(Cc1ccccc1)Cc1ccccc1,10,1,99*
CCCCCCSc1ccc(C2C3C(=O)N(C)C(=O)C3[C@]3(C(=O)OC)CCCCN23)cc1 (stereo not given in full),20,-5,20
COc1ccc2[nH]c(C)cc(=O)c2c1,.,9,-2
COc1cc(CCc2ccccc2)c(C(=O)O)c(O)c1C/C=C(/C)CCC=C(C)C,-3,88*,100*
CC(=O)N1c2ccccc2Oc2cc3ccccc3cc21,-3,6,-12
COc1ccc(C(=O)NC(=S)Nc2ccc(CN3CCOCC3)cc2)cc1Br,21,3,80
Cc1ccc(C(=O)NC(=Cc2ccc(-c3cccc([N+](=O)[O-])c3)o2)C(=O)NC(C)(C)C)cc1,4,13,1
CCc1ccc2[nH]c3nc(SCC(=O)NNC(=O)c4ccc(C(C)(C)C)cc4)nnc3c2c1,0,19,85*
Cc1cccc(S(=O)(=O)Nc2cccc(-c3cn4ccsc4n3)c2)c1,9,-2,85*
CCOc1cc(C=NNC(=O)c2ccc(NC(=O)C3CC3)cc2)ccc1O,9,0,5
COCC=CC1=CC(=O)CC(c2ccc3c(c2)OCO3)C1 (stereo not given),5,-1,0
O=C(Nc1ccccc1)Nc1ccno1,95*,2,-7
O=C(CCOc1ccccc1)Nc1nnc(-c2ccc3c(c2)OCCO3)o1,-1,0,-3
Cc1ccnn1CC(=O)NN=Cc1ccco1,3,-1,-2
COc1ccc(C=NNC(=O)COc2cc(C)cc(C)c2)cc1COC(C)=O,7,0,93*
SMILES,Mtb hypoxia inh,Sa RN4220 lethal,Sa ugtP lethal
Clc1nssc1=Nc1ccc(Br)cc1,10,7,12
CN(C)CCSc1nc2cc(S(=O)(=O)N3CCCCC3)ccc2o1,35*,5,5
Clc1ccc(C(Cn2ccnc2)OCc2csc3c(Cl)cccc23)c(Cl)c1 (stereo not given),8,99*,96*
Cc1c2ccncc2c(C)c2c1[nH]c1ccccc12,60*,98*,100*
O=c1c2cc(F)ccc2sn1-c1ccccc1,5,5,29
Cc1nc2c(c(=O)c3ccccc3n2C)c(=O)n1C1CCCCCC1,13,6,-3
CC1CCN(C(=O)c2[nH]cnc2C(=O)NC(C)c2ccccc2)CC1 (stereo not given),1,6,4
COc1ccc(NC(C)C(=O)NN=Cc2ccc([N+](=O)[O-])s2)cc1 (stereo not given),43*,17,22
